Assay outcomes from PubChem BioAssay.
A selection: hits, their analogues and other compounds. The true share with any hit is near 10%.
BAZ2B inh: inhibitors of human BAZ2B bromodomain; Potency, µM (highest dose often 114 µM), inactives show top-dose activity change, negative = inhibition, most hits filed as inhibitors; hit rate 4.4% among 360,000; AlphaScreen BAZ2B-H3K14Ac peptide displacement; AID 504333; Q9UIF8; further: potency means the concentration at half of the fitted maximal effect; on the % scale 0 is the no-effect control and ±100 the full control effect; nearly all actives have a fitted effect of over 60% in size
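BAZ2B (50 nM) with biotin-H3(5-23)K14Ac peptide (50 nM) in PBS pH 7.4, 0.01% Tween-20, preformed 30 min, then compound 30 min at room temperature; top concentration 110uM. AlphaScreen streptavidin donor/nickel chelate acceptor beads (10 ug/mL final), 20 min dark, signal read.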
HP1b chromo inh: inhibitors of HP1-beta chromodomain binding to methylated histone tails; AlphaScreen HP1-beta / biotin-H3K9me3 peptide binding; Potency, µM (series often up to 114 µM), without a hit: at the top dose activity change, negative = inhibition, most hits filed as inhibitors; hit rate 0.56% among 390,000; AID 540317; further: potency means the concentration at half of the fitted maximal effect; nearly all actives have a fitted effect of over 70% in size
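Compound inhibition of the preformed complex between 50 nM HP1-beta and 50 nM biotinylated H3K9me3 peptide was read by AlphaScreen. Buffer was PBS pH 7.4 with 0.01% Tween-20. Incubations ran 30 min at room temperature, with 10 ug/mL donor/acceptor beads.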
CtBP-E1A blk: inhibitors of CtBP/E1A interaction. AID 651724. AlphaScreen GST-E1A/His-CtBP binding, 1536-well; stronger effect = lower value. activity change, % (concentration not given with the values). hit rate 0.49% among 340,000; in the data active means activity change below about -65%; inconclusive means mostly about -30% to -63%; further: on the % scale 0 is the no-effect control and ±100 the full control effect
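GST-E1A and His-tagged CtBP (125 nM each as 5X stock) were preincubated with pin-transferred compound for 2 h at 37 °C in the dark, then glutathione donor and nickel acceptor beads were added for 1 h before AlphaScreen reading.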
JMJD2A Tudor: inhibitors of human JMJD2A Tudor domain; O75164; AlphaScreen JMJD2A-Tudor / H3K4me3 peptide binding; hit rate 4.4% among 390,000; Potency, µM (doses to about 114 µM), for inactives: top-dose activity change, negative = inhibition, actives largely listed as inhibitors; AID 504339; further: potency means the concentration at half of the fitted maximal effect; on the % scale 0 is the no-effect control and ±100 the full control effect; nearly all actives have a fitted effect of over 50% in size
Six1-Eya2 inh: Six1/Eya2 interaction inhibition; activity change, % (no concentration beside the values); AID 651725; Q15475+O00167; hit rate 0.56% among 360,000; AlphaScreen GST-Six1/His-Eya2 binding, biochemical; stronger effect = lower value; in the data active means activity change below about -65%; inconclusive means mostly about -30% to -63%; further: on the % scale 0 is the no-effect control and ±100 the full control effect
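Compounds are tested against tagged Six1 and Eya2 proteins bridged by glutathione donor and nickel acceptor beads; after a one-hour incubation at 37 °C without light, AlphaScreen emission is recorded.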
G9a block: G9a (human) methyltransferase inhibition | Q96KQ7 | G9a H3K9 monomethylation, AlphaScreen, 2 h | Potency, µM (titrated, usually from 102 µM), for inactives: top-dose activity, negative = inhibition, usual class: inhibitors | hit rate 8.8% among 350,000; further: potency means the concentration at half of the fitted maximal effect; on the % scale 0 is the no-effect control and ±100 the full control effect; nearly all actives have a fitted effect of over 75% in size
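Compounds were preincubated with 20 nM G9a for 15 min, after which biotinylated H3K9 peptide (500 nM) and SAM (20 uM) started a 2 h room-temperature reaction. Monomethylated product was quantified by antibody-based AlphaScreen chemiluminescence.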
An asterisk follows results filed as active; [ ] = dose if it differs, or a comment. Unless noted, the call rests on the fitted dose curve; in most records, active means well fitted inhibition curve with a large enough effect; inconclusive means small, poorly fitted or top-dose-only effect; inactive means no such curve, though single readings can be large or run the other way.

Screening CC(=O)C1=C(O)C(=O)N(c2ccc(Br)cn2)C1c1ccc(F)cc1 (centres undefined) returned BAZ2B inh 56µM*, HP1b chromo inh 20%, CtBP-E1A blk -2, JMJD2A Tudor 1.1µM* and Six1-Eya2 inh 0.
Screening Cc1ccc(CC2CC(=O)N(Cc3ccco3)C2=O)cc1 (centres undefined) returned BAZ2B inh 3%, HP1b chromo inh 4%, CtBP-E1A blk -1, JMJD2A Tudor -25%, Six1-Eya2 inh -1 and G9a block 40µM*.
`CC(C)(C)c1cc[n+](-c2[nH]c(=O)sc2/C=N/N=C(\[O-])c2cccnc2)cc1` gave BAZ2B inh 3%, HP1b chromo inh 37%, CtBP-E1A blk -17, JMJD2A Tudor -16%, Six1-Eya2 inh -10 and G9a block inconclusive.
Screening O=C(CSc1nnc(COc2ccccc2)o1)NCCc1ccccc1 returned BAZ2B inh 6%, HP1b chromo inh inconclusive, CtBP-E1A blk 0, JMJD2A Tudor 3.2µM*, Six1-Eya2 inh 12 and G9a block -4%[59 µM].
Screening Cc1ccc(-n2c(-c3cccc(C)c3)n[nH]c2=S)cc1 returned BAZ2B inh -28%, HP1b chromo inh -8%, CtBP-E1A blk -6, JMJD2A Tudor 20µM*, Six1-Eya2 inh 3 and G9a block -127%.
For Cc1c2cnn(-c3ccccc3)c(=O)c2c(C)n1CCCC(=O)Nc1cc(F)ccc1F the results were BAZ2B inh -28%, HP1b chromo inh 13%, JMJD2A Tudor -30% and G9a block 2%[59 µM].
For Cc1cc(C(=O)COC(=O)Cc2ccc(Br)cc2)c(C)n1C the results were BAZ2B inh 50µM*, HP1b chromo inh 2%, CtBP-E1A blk -13, JMJD2A Tudor -30%, Six1-Eya2 inh -11 and G9a block inconclusive.
CCOc1ccc(S(=O)(=O)NCCc2c(C)[nH]c3c(Cl)cccc23)cc1C was read as BAZ2B inh inconclusive, HP1b chromo inh -6%, JMJD2A Tudor inconclusive and G9a block inconclusive.
Screening Cc1cccc(-c2nc(C#N)c(NCc3ccco3)o2)c1 returned BAZ2B inh 50µM*, HP1b chromo inh 13%, CtBP-E1A blk 3, JMJD2A Tudor -22%, Six1-Eya2 inh -3 and G9a block 45µM*.
CCOc1cc2[nH]c(=S)n(Cc3ccc(C(=O)NCCCOC)cc3)c(=O)c2cc1OCC was read as BAZ2B inh -3%, HP1b chromo inh 56%, CtBP-E1A blk 2, JMJD2A Tudor -3%, Six1-Eya2 inh 3 and G9a block 13%.
O=C(Cn1c(=O)nc(-c2ccccc2)c2ccccc21)NCCc1ccc(Cl)cc1 was read as BAZ2B inh -1%, HP1b chromo inh 41%, JMJD2A Tudor 1% and G9a block 18%[59 µM].
COc1cccc(/C=C/C(=O)OCC(=O)NCCNC(=O)COC(=O)/C=C/c2cccc(OC)c2)c1 was read as BAZ2B inh -12%, HP1b chromo inh 12%, CtBP-E1A blk 18, JMJD2A Tudor -18%, Six1-Eya2 inh -11 and G9a block -29%[12.7 µM].
For Cn1nnc(NC(=S)NC(=O)c2cccc3ccccc23)n1 the results were BAZ2B inh -38%, HP1b chromo inh -17%[57 µM], CtBP-E1A blk 4, JMJD2A Tudor 2.8µM*, Six1-Eya2 inh 4 and G9a block 7.9µM*.
CCOc1ccccc1C(=O)Nc1cc(-c2nc3cccnc3s2)ccc1C was read as BAZ2B inh 32µM*, HP1b chromo inh 4%, JMJD2A Tudor inconclusive and G9a block 10µM*.
For CCC1CC(/C(C)=N/NC(N)=O)OC1=O (centres undefined) the results were BAZ2B inh -13%, HP1b chromo inh 16%, CtBP-E1A blk 5, JMJD2A Tudor -6%, Six1-Eya2 inh 2 and G9a block -10%[59 µM].
O=C(/C=C(\O)c1ccccc1)c1ccccc1O was read as G9a block -39%[2.33 µM].
